Screening results (PubChem BioAssay)
Akt phos inh = HTS Assay for Inhibitors of Akt Phophorylation: Primary Screen; Neuro2A IGF-stimulated pAkt S473 HTRF, 20 min; stronger effect = lower value; activity change, % for hits at 50 µM; 360,000 compounds, 0.32% hits; AID 651550, 2012; in the data active = activity change below about -80%; inconclusive = mostly about -51% to -80%; also: % is scaled to controls: 0 for no effect and ±100 for the full control effect
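Single-point screen (50 µM final compound) in Neuro2A cells stimulated 20 min with 6 nM IGF at 37 deg C. After lysis, Ser473-phosphorylated Akt read by HTRF (ex 330 nm, em 615/665 nm) as the 665/615 ratio.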
Epigenetic reg = Quantitative High-Throughput Screen for Regulators of Epigenetic Control; murine LDR cells, GFP reporter derepression, 30 h; Potency, µM (titrated, usually from 53.9 µM), without a hit: at the highest dose GFP activation, usual class: activators; 280,000 compounds, 0.2% hits; AID 1865, 2009; also: potency is read from the fitted curve at half-maximal effect; % of control where 0% means no effect; nearly all actives have a fitted effect of over 60% in size
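Murine LDR cells carrying a silenced, genomically integrated CMV-driven GFP reporter were exposed to compound for 30 hours at 37 C. After PBS washes, GFP-positive cells (20–120 um objects) were counted by laser-scanning microplate cytometry.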
uPA surface inh = qHTS for Inhibitors of Cell Surface uPA Generation; Potency, µM (top dose mostly 38.3 µM), without a hit: top-dose activity change, negative = inhibition, most hits filed as inhibitors; 330,000 compounds, 0.31% hits; cell surface uPA generation assay, qHTS; AID 540303, 2011; active = well fitted inhibition curve with a large enough effect; inconclusive = small, poorly fitted or top-dose-only effect; inactive = no such curve, though single readings can be large or run the other way; tested in mouse RAW 264.7 cells; also: potency is read from the fitted curve at half-maximal effect; % is scaled to controls: 0 for no effect and ±100 for the full control effect; nearly all actives have a fitted effect of over 55% in size
Mm-Cpn inhibitor = Inhibitors of TCP-1 ring complex (TRiC) of Methanococcus maripaludis (MmCpn): qHTS. purified Mm-Cpn ATPase, ADP Transcreener TR-FRET. AID 504842, 2011. Potency, µM (doses to about 76.9 µM), without a hit: at the top dose activity, negative = inhibition, hits mostly inhibitors. 330,000 compounds, 0.031% hits; also: potency is read from the fitted curve at half-maximal effect; % is scaled to controls: 0 for no effect and ±100 for the full control effect; nearly all actives have a fitted effect of over 80% in size
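Quantitative HTS used 25 nM Mm-CPN and 10 uM ATP in magnesium/KCl Tris buffer, pH 7.4, with 1 mM DTT. Hydrolysis ran 30 min at 37°C; ADP was read by HTRF.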
MBNL1-CUG inh = qHTS Assay for Inhibitors of MBNL1-poly(CUG) RNA binding. Potency, µM (top dose mostly 57.5 µM), for inactives: top-dose activity change, negative = inhibition, hits mostly inhibitors. 280,000 compounds, 0.036% hits. TR-FRET MBNL1-His/biotin-(CUG)12 binding, 665/545 ratio. AID 2675, 2010. Muscleblind-like protein 1 (Homo sapiens), Q9NR56; active = well fitted inhibition curve with a large enough effect in the signal ratio, with a control signal flat, not every such curve was filed as active; inconclusive = small, poorly fitted or top-dose-only effect, or effect the other way, or a change in a side signal; inactive = no such curve, though single readings can be large or run the other way; the % refers to the signal ratio; also: potency is read from the fitted curve at half-maximal effect; % is scaled to controls: 0 for no effect and ±100 for the full control effect
Target sequence (Q9NR56 whole entry, looked up): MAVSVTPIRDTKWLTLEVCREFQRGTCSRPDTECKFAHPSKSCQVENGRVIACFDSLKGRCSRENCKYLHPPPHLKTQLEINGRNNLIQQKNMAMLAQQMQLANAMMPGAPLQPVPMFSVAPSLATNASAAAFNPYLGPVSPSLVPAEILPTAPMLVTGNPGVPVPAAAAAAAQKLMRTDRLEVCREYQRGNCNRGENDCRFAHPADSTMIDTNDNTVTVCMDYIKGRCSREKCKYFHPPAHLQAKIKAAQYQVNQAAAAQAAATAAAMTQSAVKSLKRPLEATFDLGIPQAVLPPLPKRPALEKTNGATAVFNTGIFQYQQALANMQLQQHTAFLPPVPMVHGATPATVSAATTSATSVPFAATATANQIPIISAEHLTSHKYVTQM
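Compounds (final 92 nM to 58 uM) are added to His-tagged MBNL1 and biotin-(CUG)12, then terbium anti-His antibody and streptavidin-XL665 (5 nM final). After 60 min at room temperature, the 665/545 nm ratio is read.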
CCT modulator = High-Throughput Screening for Modulators of Cytosolic Chaperonin Activity | purified chaperonin ATPase assay, HTRF ADP detection, 30 min | AID 651819, 2012 | activity change, % (no concentration beside the values), hits read low | 360,000 compounds, 0.3% hits; in the data active = activity change below about -30%; also: % is scaled to controls: 0 for no effect and ±100 for the full control effect
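Enzyme 40 or 20 nM (batch-dependent) in Tris pH 7.4/KCl/MgCl2/DTT; cpd 76 uM single point; ATP 10 uM; 30 min 37 °C; Transcreener ADP HTRF detection, 30 min RT; ratio 665/615.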
* hit, by the source's call; i = inactive; ? = inconclusive; nt = no result given; ! = not confirmed by another sample; [ ] = another dose, or the depositor's remark. Most compounds without a hit are left out; they make up all but 0.97% or so of the library. Unless noted, calls follow the shape of the dose curve; as a rule, active = well fitted curve in the direction sought with a large enough effect; inconclusive = small, poorly fitted or top-dose-only effect, or another doubt; inactive = no such curve, though single readings can be large; an effect the other way counts as inactive or inconclusive.

SMILES | Akt phos inh | Epigenetic reg | uPA surface inh | Mm-Cpn inhibitor | MBNL1-CUG inh | CCT modulator
COCCN(CCOC)C(=O)c1ccc(Cc2nc3ccccc3[nH]2)cc1 | nt | -2.2% | nt | nt | nt | nt
COc1cc(OC)c(NC(=O)N2CCCn3nc(C)cc32)cc1Cl | nt | -0.2% | nt | nt | nt | nt
Cc1ccc(N2CC(C(=O)NCC3CCCO3)CC2=O)cc1Cl (stereo not given) | i | 0.0% | -1.2% | 1.3% | 2.7% | -143.4*
CC1Oc2ccccc2C=C1/C=N/NC(=O)c1ccccc1 (stereo not given) | i | 1.1% | -14.2% | -1.8% | 26.1% | -45.2*
CCOC(=O)c1cn(-c2ccccc2)nc1-c1cccnc1 | i | -2.2% | -5.1% | 1.4% | -2.8% | 0.7
O=C(CN1C(=O)c2ccccc2S1(=O)=O)c1ccc2c(c1)OCCO2 | i | -0.6% | 2µM* | 0.7% | -0.9% | -0.4
CCOc1ccc(Nc2c(S(=O)(=O)c3ccc(Cl)cc3)cnc3ccc(OCC)cc23)cc1 | nt | 0.0% | nt | nt | nt | nt
CC(C)(C)c1cc(C(=O)NCc2ccccc2)ccn1 | -87.8%* | -1.9% | 5.4% | -6.4% | -9.6% | 1.8
FC(F)(F)c1ccc(N2CCN(c3ncnc4c3nnn4Cc3ccccc3)CC2)nc1 | -86.5%* | -1.0% | 7.3% | 0.6% | 6.4% | -0.5
CCc1c(C)sc2c1CCN(C(=O)Nc1ccccc1Cl)C2c1ccc(OC)cc1 (stereo not given) | nt | -0.9% | nt | nt | nt | nt
COc1cc(CNc2ncnc3c2ncn3[C@H]2CN(Cc3ccccc3)C[C@@H](COC(C)=O)O2)cc(OC)c1OC | i | nt | nt | nt | nt | -37.7*
O=C(O)C1CSC2(c3ccc(Br)cc3)CCC(=O)N12 (stereo not given) | i | -1.3% | -6.2% | 1.2% | -2.1% | 1.8
CCCC(=O)Nc1ccc2c(c1)nc(CN1CCN(C(=O)OCC)CC1)n2C | i | nt | -1.7% | -0.4% | -9.3% | 0.7
COc1ccc(S(=O)(=O)N(C)CC(=O)O)cc1C | nt | -0.1% | nt | nt | nt | nt
CCS(=O)(=O)N1CCN(c2ccccc2)CC1 | i | -0.3% | 0.0% | 0.5% | nt | -39.9*
Nc1cc(=O)[nH]c(SCc2ccc(Cl)cc2)n1 | i | -1.0% | -1.5% | -0.2% | -0.7% | 1.3
O=c1c2ccccc2oc2ccc(NCCCn3ccnc3)cc12 | i | nt | 4.47µM* | 0.0% | ? | 0.1
Cc1ccc2c(c1)COc1c3ccc(C(=O)N[C@@H](C)CO)cc3nn1-2 | i | -0.1% | 4.47µM* | -1.6% | ? | 1.7
CCOc1ccc(NC(=S)c2ccc3ccccc3n2)cc1 | i | nt | 11.9% | -3.2% | -5.0% | -30.0*
CNc1nc(-c2ccc3c(c2)CCN3C(=O)c2cccc(F)c2)cs1 | i | 0.2% | 7.08µM* | -8.8% | 23.1% | 0.5
COCCOC(=O)c1[nH]c2c(c1C)C(=O)CC(c1ccco1)C2 (stereo not given) | i | 0.0% | 1µM* | -4.1% | 1.4% | -0.3
CC(=O)C[C@@H](O)CC(=O)[C@@H]1OC(=O)[C@@H](C)C/C=C\Cc2ccccc21 | i | nt | -6.0% | 1.4% | nt | -1.4
CCNC(=O)C1(C)CCCN(C(=O)c2sccc2C)C1 (stereo not given) | i | nt | nt | nt | nt | 0.5
C=CCOc1c(Br)cc(CNc2ccc(NC(=O)CCC)cc2)cc1OCC | -100.4%* | 1.1% | 0.4% | 1.1% | -10.3% | -1.5
N#Cc1c(C(F)(F)F)cc(-c2cccs2)nc1SCC(=O)Nc1ccc(Cl)cc1 | nt | 10µM* | nt | nt | nt | nt
SMILES | Akt phos inh | Epigenetic reg | uPA surface inh | Mm-Cpn inhibitor | MBNL1-CUG inh | CCT modulator
CC1CCc2sc(C(=O)Nc3nnc(SCc4ccc(F)cc4)s3)cc2C1 (stereo not given) | -85.1%* | 2.3% | -3.1% | -12.0% | -2.8% | -0.9
CCc1sc(NC(=O)C(C)C)nc1-c1ccccc1 | i | 2.5% | -1.1% | 0.5% | 2.5% | -1.5
Cc1ccc2c(c1)S/C(=C/c1ccc[n+](C)c1)N2CCO | i | 3.2% | -0.6% | -4.1% | ? | -0.4
O=C(CSc1nnc(-c2ccc(F)cc2)o1)N1CCCC1 | i | nt | 3.2% | ? | 0.7% | 0.2
O=C(Oc1cccc(NC(=O)c2ccco2)c1)c1cccc(S(=O)(=O)N2CCCCC2)c1 | -116.2%* | 5.9% | -0.2% | -2.1% | 3.8% | -0.9
Cc1cn(C2OC(COC(=O)c3ccccc3)C(O)C2O)c(=O)[nH]c1=O (stereo not given) | i | 0.0% | 9.2% | -0.7% | 6.5% | -31.9*
Cn1c(SCc2ccccc2)nc(N)c(N=O)c1=O | i | nt | 3.55µM* | nt | nt | -1.0
Cc1cc(NC(=O)CSc2nc3c(c(-c4cccnc4)c2C#N)CCC3)no1 | -102.2%* | 2.4% | -1.4% | ? | ? | 0.5
Cc1cc(C)c(NC(=O)Nc2ccccc2)c(C)n1 | i | nt | 2.5% | 1.1% | nt | -1.2
CCc1cc(/C(Cc2csc(C)n2)=N/O)c(O)cc1O | -103.8%* | -1.0% | -3.5% | 1.9% | -8.8% | -1.1
C=C(C)CC1(c2ccccc2)Oc2ccccc2-c2nc3cc(Cl)c(Cl)cc3nc21 (stereo not given) | nt | 0.8%[10.1 µM] | nt | nt | nt | nt
CCNc1nc(Oc2ccc(C(=O)OC)cc2)nc(SC)n1 | i | -0.9% | -2.5% | 0.3% | -3.4% | -0.6
COc1ccc(N2Cc3ccccc3C2=O)cc1 | i | nt | -11.4% | -0.7% | -1.5% | 0.6
O=C(CSc1nnc(-c2cccc(S(=O)(=O)N3CCCCC3)c2)o1)c1ccc[nH]1 | i | -0.2% | -5.1% | -6.9% | 5.5% | -3.1
CCNc1nc(Oc2ccc(C(=O)OCC)cc2)nc(SC)n1 | -121.1%* | 1.0% | 2.4% | -0.8% | -1.2% | 0.6
COc1c(OC)c(O)c2c(=O)cc(-c3c(O)cccc3O)oc2c1OC | i | 1.9% | 7.08µM* | nt | -7.0% | -0.4
O=C(O)c1sccc1NC(=O)c1c(Cl)cccc1Cl | i | nt | 1.2% | 0.5% | -1.9% | 0.4
O=C(NCc1ccccc1Cl)c1csc([C@@H]2O[C@H](CO)[C@H](O)[C@H](O)[C@H]2O)n1 | i | nt | nt | nt | nt | -1.6
Cc1ccccc1NC(=O)CSc1nc2ccc(NC(=O)CCc3ccccc3)cc2s1 | nt | 1.6% | nt | nt | nt | nt
O=C1Nc2cc(C(=O)N3CCN(c4ccccn4)CC3)ccc2S/C1=C\c1ccccc1 | i | nt | 0.1% | 0.6% | 5.5% | -42.1*
Cc1cc2nc(-c3ccc[nH]c3=O)[nH]c2cc1C | i | nt | 0.891µM* | -6.8% | ? | -0.4
Cc1ccc2c(c1)C(=O)C(=O)N2Cc1ccc(C(F)(F)F)cc1 | i | nt | 3.55µM* | -0.3% | nt | 0.0
O=C(Nc1ccc(N2CCCCC2)cc1)c1ccccc1 | i | -0.9% | ? | -1.0% | 4.2% | -65.9*
CCC(=O)Nc1cccc(NC(=O)c2ccc3c(c2)OCCO3)c1 | i | 0.8% | ? | 4.8% | -12.4% | -11.1
